# Results from PubChem BioAssay AID504848 (National Center for Advancing Translational Sciences (NCATS), 2011).
# Among all 2,300 compounds or so, about 1,400 (61%) were called active. About 29% were inconclusive and are not listed. Calls follow the shape of the dose curve; as a rule, active = well fitted inhibition curve with a large enough effect; inconclusive = small, poorly fitted or top-dose-only effect, or effect the other way; inactive = no such curve, though single readings can be large or run the other way. The set was probably picked from earlier hits. This is one part of the list.
# Assay: Confirmation screen for delayed death inhibitors of the malarial parasite plastid, 96 hour incubation; also: nearly all actives have a fitted effect of over 60% in size
# Details: P. falciparum luciferase growth in erythrocytes; series mostly up to 28.7 µM
# In short: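 Erythrocytes infected with luciferase-expressing P. falciparum (2% hematocrit, 0.1% parasitemia final) in RPMI 1640 with 0.5% Albumax, exposed to compounds 96 h at 37 C, 5% CO2. Growth inhibition read as decreased luciferase luminescence.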
# Potency is read from the fitted curve at half-maximal effect.
row,Structure (SMILES),Potency
1,CCCc1cc(C(=O)N2CCCC(N3CCN(c4ccccc4F)CC3)C2)n(C)n1 (centres undefined),10 µM (active)
2,COC(=O)CCC(=O)OC1(C)C(=O)C=C2C=C(C3CC3)N(CCCOC(C)C)C=C2C1=O (centres undefined),1.12 µM (active)
3,CCC(=O)N1CCN(c2ccc(NC(=O)c3ccc([N+](=O)[O-])o3)cc2Cl)CC1,7.94 µM (active)
4,COc1ccccc1NC(=O)c1oc2ccccc2c1NC(=O)C1CC1,7.94 µM (active)
5,Cc1nn(CCCC(=O)NCc2ccco2)c(=O)c2nn(-c3ccccc3)c(C)c12,11.2 µM (active)
6,O=C(CCN1C(=O)/C(=C/c2ccccc2Cl)SC1=S)N1CCOCC1,10 µM (active)
7,CCC(=O)c1ccc(N2CCN(C(=O)c3cc([N+](=O)[O-])ccc3N3CCN(C)CC3)CC2)c(F)c1,11.2 µM (active)
8,COc1ccc(-c2cc(-c3ccccc3)nc(SC(C)C(=O)O)c2C#N)cc1 (centres undefined),10 µM (active)
9,O=C(COc1ccccc1Cl)NC(=S)N1CCc2ccccc21,14.1 µM (active)
10,COC(=O)c1c(-c2ccccc2)csc1NC(=O)c1c(-c2ccccc2)noc1C,14.1 µM (active)
11,CC1CCCN(Cc2c(O)ccc3c(=O)c(-c4nc5ccccc5s4)c(N)oc23)C1 (centres undefined),0.316 µM (active)
12,C=CCNC(=O)c1cnc2n(c1=O)CCS2,inactive
13,O=C(NC1CCCC1)c1ccc([N+](=O)[O-])s1,10 µM (active)
14,CCOc1ccccc1NC(=O)NC1Cc2ccccc2C1,12.6 µM (active)
15,COc1ccccc1-c1cc(C(=O)N/N=C/c2cccs2)c2ccccc2n1,6.31 µM (active)
16,COc1ccc(C(=S)N2CCN(c3ccccc3C)CC2)cc1,12.6 µM (active)
17,Cn1c(=O)[nH]c(=O)c2c1nc(NCc1ccccc1)n2Cc1ccc(F)cc1,3.55 µM (active)
18,COc1cc2c(O)c3c(c(-c4ccc5c(c4)OCO5)c2cc1OC)C(=O)OC3,6.31 µM (active)
19,O=C(Nc1nc(-c2ccccn2)cs1)C1COc2ccccc2O1 (centres undefined),6.31 µM (active)
20,Cc1ccc(NC(=O)c2nnn(CC(=O)Nc3ccc4c(c3)OCO4)c2N)cc1C,inactive
21,OC(c1cc(-c2ccc(Cl)cc2)nc2ccccc12)C1CCCCN1 (centres undefined),0.251 µM (active)
22,O=C(c1ccc([N+](=O)[O-])cc1)n1nc(-c2ccccc2)nc1NCc1ccc(F)cc1,10 µM (active)
23,CCS(=O)(=O)N1Cc2ccccc2CC1C(=O)Nc1cccc(OC)c1 (centres undefined),inactive

row,Structure (SMILES),Potency
1,CCOc1ccccc1Nc1nnc(SC(C)C(=O)Nc2nc(-c3ccccc3)cs2)s1 (centres undefined),15.8 µM (active)
2,CCOC(=O)[C@H]1[C@H]2COc3cc(OC)ccc3[C@@H]2N2C(=O)N(c3ccc(Cl)cc3)C(=O)[C@@]12C,inactive
3,COc1ccc(CN(C(=O)/C=C/C(=O)c2ccc(OC)cc2O)C(C(=O)NC2CCCCC2)c2ccncc2)cc1 (centres undefined),6.31 µM (active)
4,CCC(C)(C)NC(=O)C(c1cccc(OC)c1OC)N(CC(C)C)C(=O)CCC(=O)Nc1cc(C)on1 (centres undefined),7.94 µM (active)
5,Cc1c(Cl)ccc2c(C(=O)O)cc(-c3ccccc3)nc12,inactive
6,NC(=S)Nn1c(-c2ccccc2)nc2ccccc2c1=O,inactive
7,O=C(CCl)Nc1cccc(S(=O)(=O)NC2=NCCC2)c1,0.794 µM (active)
8,OC(c1cc(C(F)(F)F)nc2c(C(F)(F)F)cccc12)C1CCCCN1 (centres undefined),0.0501 µM (active)
9,CCOc1ccc2c(c1)OC(c1ccccc1)(C(F)(F)F)NC2=O (centres undefined),1.41 µM (active)
10,CC(=O)Nc1ccc(NC(=O)c2ccc(C3SCC(=O)N3CCc3ccccc3)cc2)cc1 (centres undefined),12.6 µM (active)
11,CSC1=NC(C)(C)C=C(/C=C/c2ccc(Cl)cc2Cl)N1,1.78 µM (active)
12,O=C(O)c1ccc(O)cc1O,2.51 µM (active)
13,Cc1nc(-c2ccc(S(=O)(=O)N3CCCN(CCc4ccccc4)CC3)s2)cs1,3.55 µM (active)
14,O=C1CN(C(=O)c2ccc(Cl)c(S(=O)(=O)N3CCc4ccccc43)c2)c2ccccc2N1,12.6 µM (active)
15,COCCCNC(=O)c1cc2cc3cc(OC)ccc3nc2o1,2.24 µM (active)
16,CCCCCCCNC(=O)C1(CC2CC(c3ccc(Cl)cc3)=NO2)CCN(C(=O)C2CCCC2)CC1 (centres undefined),10 µM (active)
17,COc1ccc(S(=O)(=O)N2CCC(C(=O)Nc3ccccc3N3CCCCC3)CC2)cc1OC,7.94 µM (active)
18,O=S(=O)(c1ccc(OCC(O)CN2CCN(c3ccc(F)cc3)CC2)cc1)N1CCOCC1 (centres undefined),12.6 µM (active)
19,CC(C)NC(=S)N/N=C/c1sc(N2CCCCC2)nc1-c1cccs1,5.01 µM (active)
20,O=c1[nH]c(C(F)(F)F)nc2ccc3ccccc3c12,inactive
21,CSC1=NC(C)(C)C=C(/C=C/c2ccc(Cl)cc2)N1,4.47 µM (active)
22,COC(=O)C1=C(C)N(CC2CC2)C(=NCc2cc(OC)c(OC)c(OC)c2)N[C@H]1c1ccccc1,11.2 µM (active)
23,O=C(COc1ccccc1)N1c2ccccc2Sc2ccccc21,11.2 µM (active)

row,Structure (SMILES),Potency
1,COc1cccc(/C=N/N2CCN(C3c4ccccc4-c4ccccc43)CC2)c1O,14.1 µM (active)
2,O=C(CSc1nc2cc([N+](=O)[O-])ccc2n1-c1ccccc1)NCc1ccc2c(c1)OCO2,11.2 µM (active)
3,Cc1ccc(-c2cc(NC(=O)CCl)n(-c3ccccc3)n2)cc1,3.98 µM (active)
4,Cc1ccc(NC(=O)c2ccc(Nc3c([N+](=O)[O-])cc([N+](=O)[O-])cc3[N+](=O)[O-])cc2)cc1,2.24 µM (active)
5,CCN(CC)C(=O)COc1coc(CN2CCN(c3ccccc3)CC2)cc1=O,7.94 µM (active)
6,COc1ccc2c(c1)c(CC(=O)Nc1nnc(C3CC3)s1)c(C)n2C(=O)c1ccc(Cl)cc1,10 µM (active)
7,Cc1ccc(Oc2nc3ccccn3c(=O)c2/C=C(\C#N)C(=O)NC2CCS(=O)(=O)C2)c(C)c1 (centres undefined),10 µM (active)
8,COc1ccccc1CNC(=O)CN1C(=O)NC(c2ccccc2)(c2ccc(C)c(C)c2)C1=O (centres undefined),12.6 µM (active)
9,Nc1nonc1-n1nnc(C(=O)N/N=C/c2cccc(Cl)c2)c1-c1ccc2c(c1)OCO2,0.0708 µM (active)
10,O=C(CNC(=O)c1ccco1)OCC(=O)c1ccccc1,inactive
11,CCCc1c(CC)c(=N)c2ccccc2n1C,0.0316 µM (active)
12,O=C(NC1C=CS(=O)(=O)C1)c1sc2ccccc2c1Cl (centres undefined),0.398 µM (active)
13,Cc1ccc(CN2CCC(n3nccc3NC(=O)c3ccccc3C)CC2)o1,12.6 µM (active)
14,Fc1ccccc1N1CCN(c2ncnc3[nH]ncc23)CC1,inactive
15,Cc1ccc(OCC(=O)Nn2cnnc2)c(Br)c1,inactive
16,O=C(NCc1cccnc1)/C(=C\c1ccc(-c2cccc(Cl)c2)o1)S(=O)(=O)c1ccccc1,7.94 µM (active)
17,CC(C)(C)n1ncc2c(=O)n(Cc3ccccc3Br)cnc21,12.6 µM (active)
18,COc1ccc(C#Cc2ccc3c(=O)c4ccccc4n(C)c3c2)cc1,10 µM (active)
19,O=c1[nH]c(C2CCN(S(=O)(=O)c3cccc([N+](=O)[O-])c3)CC2)nc2c1nnn2Cc1ccccc1,8.91 µM (active)
20,O=C(CCN1C(=O)C2CC=C(Cl)CC2C1=O)NCc1ccccc1 (centres undefined),inactive
21,CC(Oc1ccc(Br)cc1)C(=O)N1CCN(c2ccccn2)CC1 (centres undefined),12.6 µM (active)
22,Cc1ccc(-c2nnc(SCC(=O)N/N=C/c3cccs3)n2-c2ccc(C)cc2)cc1,10 µM (active)
23,Cc1cccc(C(=O)Nc2ccccc2SCC2CSc3nc4ccccc4c(=O)n32)c1 (centres undefined),3.98 µM (active)

row,Structure (SMILES),Potency
1,O=C(CCl)Nc1ccc(S(=O)(=O)Nc2nccs2)cc1,1.26 µM (active)
2,Cc1ccc(S(=O)(=O)Nc2cccc3cccnc23)c([N+](=O)[O-])c1,3.98 µM (active)
3,CN(C)c1ccc(S(=O)(=O)N2CCCCC2)cc1NC(=O)C1=NN(c2ccccc2)C(=O)CC1,3.55 µM (active)
4,CC(C)[C@H](NC(=O)[C@@H]1Cc2c([nH]c3ccccc23)C2c3ccccc3C(=O)N21)C(=O)N1CCC[C@@H]1C(=O)O (some centres undefined),14.1 µM (active)
5,CCOc1ccc(S(=O)(=O)Nc2cc(S(=O)(=O)N(CC)CC)ccc2N2CCCC2)cc1,0.501 µM (active)
6,O=S(=O)(CC(CN1CCCCC1)N1CCCCC1)c1ccccc1 (centres undefined),7.94 µM (active)
7,Cc1cc(C)nc(SCC(=O)c2ccc(C)c(C)c2)n1,12.6 µM (active)
8,CCc1ccccc1Nc1nc(N)nc(COC(=O)CCC(=O)c2ccc(F)cc2)n1,2.51 µM (active)
9,COc1ccc(/C=C/C(=O)c2ccc(C(=O)/C=C/c3ccc(OC)c(OC)c3)cc2)cc1OC,inactive
10,CC(Oc1cccc(Cl)c1)C(=O)Nc1cc(S(=O)(=O)N2CCOCC2)ccc1N1CCCCC1 (centres undefined),3.98 µM (active)
11,O=S(=O)(Nc1ccc(O)c(Sc2nc3ccccc3s2)c1)c1cccc2ccccc12,12.6 µM (active)
12,COc1ccccc1-c1cc(C(=O)N/N=C/c2ccc(C)s2)c2ccccc2n1,5.01 µM (active)
13,c1ccn2cc(C34CC5CC(CC(C5)C3)C4)nc2c1,12.6 µM (active)
14,Clc1ccc(-c2c[n+](Cc3ccc(Br)cc3)c3n2CCCCC3)cc1,0.0251 µM (active)
15,COc1ccc2cc3cc(C(=O)N(C)C4CCCCC4)oc3nc2c1,10 µM (active)
16,CCOc1ccc2nc(C)cc(Nc3cccc([N+](=O)[O-])c3)c2c1,2 µM (active)
17,CC[C@H]1OC(=O)[C@H](C)[C@@H](O[C@H]2C[C@@](C)(OC)[C@@H](O)[C@H](C)O2)[C@H](C)[C@@H](O[C@@H]2O[C@H](C)C[C@H](N(C)C)[C@H]2O)[C@](C)(O)C[C@@H](C)CN(C)[C@H](C)[C@@H](O)[C@]1(C)O,0.631 µM (active)
18,O=C(c1ccc(S(=O)(=O)Cc2ccccc2Cl)c([N+](=O)[O-])c1)N1CCOCC1,3.98 µM (active)
19,O=C(Cc1n[nH]c(=O)c2ccccc12)OCc1c(Cl)cccc1Cl,inactive
20,O=C(/C=C/c1cccnc1)/C=C/c1cccnc1,3.55 µM (active)
